Experimental data published in PubChem BioAssay (NCI).
About 79,000 compounds went through this panel and 15% of them were active in at least one assay; those are over-represented in the sample as a whole. A number with no mark means an inactive call. Calls of active or inactive are those of the source. Rule as the data show it: active = growth inhibition above about 70%; inactive = the rest.

Key:
[1] = NCI Yeast Anticancer Drug Screen. Data for the rad50 strain (AID 155);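 also: 0% = growth of vehicle-only cultures of the same strain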; details: S. cerevisiae rad50 strain growth inhibition, active compounds read high
Outline: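 Yeast carrying a defined DNA repair defect were exposed to test compounds, and growth was compared with vehicle-treated controls to give percent inhibition.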

[2] = NCI Yeast Anticancer Drug Screen. Data for the mec2-1 strain (AID 157); details: S. cerevisiae mec2-1 strain, active compounds read high
Outline: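 Vehicle-treated cultures served as reference for growth inhibition of compound-exposed mec2-1 yeast.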

[3] = NCI Yeast Anticancer Drug Screen. Data for the sgs1 mgt1 strain (AID 161);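 also: 0% = growth of cultures given vehicle only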; details: S. cerevisiae sgs1 mgt1 strain, active compounds read high
Outline: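 Inhibition of yeast growth, normalised to vehicle-treated controls, is reported for a strain bearing genetic alterations in DNA damage repair.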

[4] = NCI Yeast Anticancer Drug Screen. Data for the cln2 rad14 strain (AID 165);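 also: 0% = growth equal to vehicle treated cultures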; details: S. cerevisiae cln2 rad14 strain, active compounds read high
Outline: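 Each compound was tested on cln2 rad14 yeast. Inhibition of growth was calculated against vehicle-exposed controls.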

[5] = NCI Yeast Anticancer Drug Screen. Data for the bub3 strain (AID 167); details: S. cerevisiae bub3 mutant strain, active compounds read high
Outline: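 Compounds were applied to a genetically altered yeast strain carrying a cell-cycle control defect. Growth inhibition was scored against vehicle-treated controls.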

[6] = NCI Yeast Anticancer Drug Screen. Data for the mlh1 rad18 strain (AID 175); details: S. cerevisiae mlh1 rad18 strain growth inhibition, active compounds read high
Outline: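 Vehicle-treated cultures served as the reference for growth inhibition in a yeast strain carrying DNA damage repair alterations exposed to each compound.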

[7] = at 5.0 µM (retest, dose inferred, filed as 0.5)
[8] = at 50.0 µM (retest, dose inferred, filed as 5.0)

Compound | growth inhibition [1, 7] | growth inhibition [1, 8] | growth inhibition ([1]; at 50.0 µM) | growth inhibition [2, 7] | growth inhibition [2, 8] | growth inhibition ([2]; at 50.0 µM) | growth inhibition [3, 7] | growth inhibition [3, 8] | growth inhibition ([3]; at 50.0 µM) | growth inhibition [4, 7] | growth inhibition [4, 8] | growth inhibition ([4]; at 50.0 µM) | growth inhibition [5, 7] | growth inhibition [5, 8] | growth inhibition ([5]; at 50.0 µM) | growth inhibition [6, 7] | growth inhibition [6, 8] | growth inhibition ([6]; at 50.0 µM)
CCCCCCCCCCCCCCC[C@@H](O)C[N+](C)(C)CCO | 28% | 98% (active) | 90.5% (active) | 91% (active) | 99% (active) | 92.8% (active) | 50% | 98% (active) | 90% (active) | 42% | 98% (active) | 88.5% (active) | 69% | 98% (active) | 87.1% (active) | 57% | 98% (active) | 92.3% (active)
CC(/C=C/NNC1=NC(c2ccccc2)C(c2ccccc2)=NN1)Sc1ccccc1N (stereo not given) | 43% | 43% | 92.8% (active) | 22% | 22% | 93.2% (active) | 31% | 31% | 90.7% (active) | 18% | 18% | 90.8% (active) | 25% | 25% | 92.9% (active) | 17% | 17% | 91.3% (active)
O=C(/C=C/C(=O)N1CCCC1)N1CCCC1 | 6% | 10% | 1.15% | 3% | 1% | 0.65% | 4% | 3% | 14.8% | -4% | -11% | -1.35% | 2% | 6% | 2.55% | -2% | -2% | 37.4%
COc1ccc(/C=C2\Sc3scc(-c4ccc([N+](=O)[O-])cc4)[n+]3C2=O)cc1OC | 3% | 4% | 39.3% | -6% | 20% | 55% | -3% | 11% | 66% | 0% | -4% | 28.6% | 9% | 16% | 83% (active) | 3% | 12% | 65.8%
CCOC(=O)C(CC(=O)O)=C(c1ccccc1)c1ccccc1 | -10% | -7% | 17.5% | -5% | -8% | 18.5% | 3% | 14% | 7.9% | -31% | 4% | 79.7% (active) | 11% | 0% | 25.1% | -10% | 7% | -7.95%
CCCCNC(=S)NC1OC(CO)C(O)C(O)C1O (stereo not given) | 2% | 7% | 99.3% (active) | 2% | 10% | 99.4% (active) | -1% | 0% | 99.5% (active) | -4% | -3% | 99% (active) | -4% | -4% | 99.2% (active) | -1% | 20% | 99% (active)
CC(C)N=Cc1cc(Br)cc(Br)c1O.CC(C)N=Cc1cc(Br)cc(Br)c1O.[Co] | 93% (active) | 99% (active) | 92% (active) | 54% | 99% (active) | 90.6% (active) | 87% (active) | 99% (active) | 98% (active) | 88% (active) | 99% (active) | 65% | 98% (active) | 99% (active) | 86.3% (active) | 98% (active) | 99% (active) | 88.7% (active)
CC(=O)NS(=O)(=O)c1ccc(N=Cc2cc(Cl)cc(Cl)c2O)cc1 | 25% | 98% (active) | 83% (active) | 19% | 99% (active) | 92.1% (active) | 13% | 79% (active) | 44.5% | 46% | 98% (active) | 87.8% (active) | 44% | 99% (active) | 90.7% (active) | 67% | 99% (active) | 88% (active)
Cc1nn(C(=O)c2ccccc2O)c2c1C(c1ccc(O)cc1O)SC(N)=N2 (stereo not given) | -31% | 28% | 46% | -1% | 47% | 22.6% | -3% | 24% | 42.5% | 16% | 27% | 41% | 15% | 81% (active) | 71.7% (active) | -4% | 54% | 48.2%
Cc1ccccc1Nc1nc(-c2ccccc2)nc(N)c1N=O | 9% | 98% (active) | 59.2% | 9% | 98% (active) | 43% | 32% | 98% (active) | 72.8% (active) | 13% | 97% (active) | 28.6% | 4% | 97% (active) | 45% | 9% | 97% (active) | 59%
CCCCCCCCCc1ccc(OCC(O)CO)cc1 (stereo not given) | -3% | 98% (active) | 99.6% (active) | -1% | 99% (active) | 99.7% (active) | 2% | 99% (active) | 99.8% (active) | -11% | 98% (active) | 99.5% (active) | -9% | 98% (active) | 99.8% (active) | -4% | 98% (active) | 99.5% (active)
O=C(O)CN(CC(=O)O)C1CCCCC1N1CC(=O)OC(=O)C1 (stereo not given) | 35% | 35% | 74.3% (active) | 17% | 17% | 81.1% (active) | 26% | 26% | 75% (active) | 3% | 3% | 64.3% | -7% | -7% | 80.3% (active) | 25% | 25% | 76% (active)
Cc1ccc(S(=O)(=O)Nc2ccccc2C=O)cc1 | 17% | 54% | 99% (active) | 19% | 69% | 99.3% (active) | 16% | 63% | 99% (active) | 1% | 50% | 99% (active) | 4% | 49% | 98.8% (active) | 14% | 84% (active) | 99.1% (active)
CC(C)=CCC/C(C)=C/CCC1(C)C=Cc2c(c3ccccc3oc2=O)O1 (stereo not given) | 28% | 3% | 20.1% | 25% | 15% | 15.2% | 51% | 36% | 57.6% | 37% | 25% | 52.3% | 53% | 28% | 23.1% | 25% | 16% | 76.5% (active)
CCOc1c(N=Nc2ccccc2Cl)c(-c2ccccc2)nn1C(=S)S | -1% | 20% | 52.7% | -4% | 24% | 57.6% | -2% | -70% | 28.8% | -7% | 27% | 48.5% | 3% | 64% | 78.5% (active) | -2% | 31% | 42.9%
CC(C)(C)C(=O)CC(Cc1nccc2ccccc12)c1ccco1 (stereo not given) | -3% | 94% (active) | 98.7% (active) | -5% | 96% (active) | 99.2% (active) | -3% | 97% (active) | 98.7% (active) | 2% | 94% (active) | 98% (active) | -1% | 94% (active) | 99.2% (active) | -8% | 97% (active) | 98.9% (active)
CCOc1ccc(/C=C\c2ccnc3ccccc23)cc1OCC | -5% | 97% (active) | 98.3% (active) | -1% | 99% (active) | 97% (active) | 1% | 99% (active) | 50.9% | -3% | 99% (active) | 98.2% (active) | 5% | 99% (active) | 97.3% (active) | -13% | 98% (active) | 96.3% (active)
Cn1c(=S)c2[nH]c(SCc3ccncc3)nc2n(C)c1=O | -2% | 7% | 47.2% | 0% | -1% | 59% | -2% | 53% | 64% | -3% | -12% | 17.8% | -9% | 2% | 56.4% | -19% | -6% | 78.1% (active)
NC(N)=NC(N)=Nc1ccc(-c2ccccc2)cc1 | -17% | 96% (active) | -11.6% | 1% | 96% (active) | 14.6% | 2% | 97% (active) | 2.45% | -8% | 93% (active) | 7.8% | -1% | 97% (active) | 76.5% (active) | 4% | 96% (active) | 32.4%
CC(/C=N/NS(=O)(=O)c1ccc(C)cc1)=C(c1ccccc1)c1ccccc1 | 18% | 87% (active) | 81.2% (active) | 35% | 96% (active) | 55.5% | -79% | 96% (active) | 82.5% (active) | -10% | 89% (active) | 72.8% (active) | 43% | 93% (active) | 70.4% (active) | 62% | 94% (active) | 85% (active)
